Data on 14 compounds can be found in PubChem BioAssay.

Common to all, as to assay: modulators of BK channel variants, profiling panel, selectivity assay, cell-based, U2OS BacMam, thallium flux, beta subunits (AID 1259406);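 note: initial slope of Thallos dye fluorescence rise after thallium is added; log ratio against the mean of 0.3% DMSO vehicle wells on the same plate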
For experiment [1], the system named is F380Y. The following applies: at 30 µM.
In experiment [2] the test system is F380Y/beta1. The note with it: at 30 µM.
Experiment [3] relates to F380Y/beta2Delta. The note with it: at 30 µM.
Experiment [4] has as its system F380Y/beta4. The following applies: at 30 µM.
In experiment [5] the target is Calcium-activated potassium channel subunit alpha-1 (Homo sapiens) + Leucine-rich repeat-containing protein 26 (Homo sapiens) (UniProt Q12791+Q2I0M4). The note with it: F380Y/Slo1WT/gamma1, at 30 µM.
In experiment [6] the test system is R275C. The note with it: at 30 µM.
The subject of experiment [7] is R275C/beta1. The note with it: at 30 µM.
Experiment [8] concerns R275C/beta2Delta. The note with it: at 30 µM.
Experiment [9] deals with R275C/beta4. The following applies: at 30 µM.
In experiment [10] the test system is R275C/Slo1WT/beta2. The following applies: at 30 µM.

Unmarked numbers belong to inactive results. The source made the active and inactive calls.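 Rule for the calls: active = thallium flux through the channel raised or lowered by more than 3 SD from vehicle-only wells, actives on both sides; inactive = the rest.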

Calcium-activated potassium channel subunit alpha-1 (Homo sapiens) + Leucine-rich repeat-containing protein 26 (Homo sapiens), sequence (Q2I0M4 whole entry, looked up, one chain of several): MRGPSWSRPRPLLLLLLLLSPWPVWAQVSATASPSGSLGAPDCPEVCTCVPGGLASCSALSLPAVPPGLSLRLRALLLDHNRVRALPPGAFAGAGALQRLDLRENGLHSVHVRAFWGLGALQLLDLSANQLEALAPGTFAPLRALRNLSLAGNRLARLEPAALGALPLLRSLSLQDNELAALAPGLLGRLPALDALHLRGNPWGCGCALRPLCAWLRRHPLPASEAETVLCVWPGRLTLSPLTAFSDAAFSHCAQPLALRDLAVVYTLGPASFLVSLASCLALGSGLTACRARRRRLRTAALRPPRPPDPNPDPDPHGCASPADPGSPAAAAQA

As for `O=C(O)CSCC(=O)Nc1ccc(-c2nc3ccccc3s2)cc1`, the log fold change Tl+ flux in [1] is -0.0115; in experiment [2] it was 0.19 (active); in experiment [3], -0.0257; in experiment [4], -0.0352; in [5], 0.126 (active); in [6], 0.0193. Further, the log fold change Tl+ flux was 0.0504 in [7], 0.0724 in experiment [8], 0.0271 in [9] and -0.022 in [10].

Take `COC(=O)c1c(S(=O)(=O)N2CCOCC2)c(C)n(C)c1C`: the log fold change Tl+ flux in experiment [1] is 0.000226; in experiment [2] it was 0.0187; in experiment [3] it was -0.00469; in [4] it was 0.00738; in experiment [5], 0.0534; in [6] it was -0.00135. Further, the log fold change Tl+ flux in experiment [7] is 0.0384; in experiment [8] it was 0.108 (active); in [9], 0.0019; in experiment [10], -0.000777.

With `COCc1cc(=O)[nH]c(SCC(=O)c2ccc(-c3ccccc3)cc2)n1`, the log fold change Tl+ flux in experiment [1] is 0.0542; in experiment [2] it was 0.0105; in experiment [3] it was 0.0138; in [4] it was -0.000638; in experiment [5] it was 0.0335; in [6], 0.0131. The log fold change Tl+ flux in experiment [7] is -0.0427; in [8], 0.032; in [9], 0.0252; in experiment [10] it was -0.000518.

Turning to `Cc1ccc(C(=O)c2c(-c3ccccc3)cc(-c3ccccc3)c3c2C(=O)CCC3)cc1`, the log fold change Tl+ flux in experiment [1] is 0.0109; in experiment [2], -0.036; in [3], 0.0354; in experiment [4], -0.0286; in experiment [5], -0.0641; in experiment [6], 0.0312. In addition, the log fold change Tl+ flux in experiment [7] is -0.0154; in experiment [8] it was 0.00863; in experiment [9], -0.00364; in experiment [10] it was -0.0497.

For `Cc1onc(-c2c(Cl)cccc2Cl)c1C(=O)NOC(=O)c1cccs1`, the log fold change Tl+ flux in experiment [1] is 0.00334; in experiment [2] it was 0.0153; in experiment [3], 0.0189; in [4] it was 0.0829; in experiment [5] it was -0.0657; in experiment [6] it was -0.0156. For the same compound, the log fold change Tl+ flux is 0.0266 in experiment [7], 0.0291 in [8], 0.0618 in experiment [9] and -0.0647 in experiment [10].

For the compound `COC(=O)C(C#N)=C1NC(C)=NC(SC)=C1C#N`, the log fold change Tl+ flux in experiment [1] was -0.0152; in experiment [2] it was 0.03; in experiment [3] it was -0.00376; in [4], 0.021; in experiment [5], 0.0176; in [6], -0.014. Moreover, the log fold change Tl+ flux was -0.0163 in experiment [7], -0.0169 in [8], -0.0352 in experiment [9] and 0.0253 in experiment [10].

For `CCCOc1ccccc1C=NNC(=S)Nc1ccc(C)c(C)c1`, the log fold change Tl+ flux in [1] was 0.0357; in [2], 0.0157; in experiment [3], 0.00918; in experiment [4], 0.0274; in [5] it was -0.0242; in [6] it was -0.0214. In addition, the log fold change Tl+ flux is 0.0271 in experiment [7], -0.0014 in [8], 0.00171 in experiment [9] and 0.0415 in experiment [10].

As for `COC(=O)c1cnn(C(=O)Nc2c(C)cccc2C)c1C(OC)OC`, the log fold change Tl+ flux is -0.0549 in experiment [1]; -0.00196 in experiment [2]; -0.0264 in experiment [3]; -0.029 in [4]; 0.033 in experiment [5]; 0.02 in experiment [6]. In addition, the log fold change Tl+ flux in experiment [7] is -0.0504; in experiment [8], -0.0443; in experiment [9], 0.00703; in experiment [10], 0.00968.

As to `O=C(c1ccccc1)c1ccc2c(c1)Cc1ccccc1-2`, the log fold change Tl+ flux was 0.00926 in experiment [1]; -0.00651 in experiment [2]; 0.0385 in experiment [3]; -0.103 (active) in experiment [4]; -0.0649 in experiment [5]; -0.0862 (active) in experiment [6]. The log fold change Tl+ flux is -0.0486 in experiment [7], -0.00396 in [8], 0.00762 in experiment [9] and -0.0152 in experiment [10].

With `S=c1sc2c(s1)SCC1(CS2)OCCO1`, the log fold change Tl+ flux is -0.0425 in [1]; 0.0267 in experiment [2]; -0.0279 in experiment [3]; 0.0791 in experiment [4]; 0.000395 in [5]; -0.0211 in experiment [6]. Moreover, the log fold change Tl+ flux in experiment [7] was -0.0642; in experiment [8], -0.0207; in [9] it was -0.0357; in experiment [10], -0.00583.

Regarding `CCc1[nH]c(=S)[nH]c(=O)c1C#N`, the log fold change Tl+ flux in experiment [1] was -0.0598; in experiment [2], 0.0419; in [3], 0.0255; in experiment [4] it was 0.0765; in experiment [5], 0.0111; in experiment [6], 0.0263. Also, the log fold change Tl+ flux is -0.0177 in experiment [7], 0.00491 in [8], 0.0228 in experiment [9] and 0.0561 in experiment [10].

For `CC(=O)OCC(=O)C1(O)C(C)CC2C3CCC4CC(=O)C=CC4(C)C3C(O)CC21C` (stereo not given), the log fold change Tl+ flux was 0.0723 in experiment [1]; -0.0034 in experiment [2]; -0.017 in experiment [3]; 0.0362 in [4]; -0.00155 in [5]; 0.00844 in [6]. The log fold change Tl+ flux in [7] is 0.0348; in experiment [8], 0.0375; in experiment [9], 0.0527; in experiment [10], 0.00132.

Consider `N#CC(=Cc1cccs1)C(N)=O`, for which the log fold change Tl+ flux in [1] was 0.0135; in [2], 0.00229; in experiment [3], 0.0332; in experiment [4], -0.0391; in experiment [5], -0.00699; in experiment [6], 0.00755. For the same compound, the log fold change Tl+ flux in experiment [7] was -0.00113; in experiment [8] it was 0.0185; in experiment [9] it was 0.00837; in experiment [10], -0.0032.

`Cc1c(C(=O)Nc2ccc(N3CCOCC3)c(Cl)c2)cnn1-c1ccc(F)cc1`: the log fold change Tl+ flux is -0.0177 in experiment [1]; -0.00879 in [2]; -0.0427 in [3]; 0.0219 in experiment [4]; -0.0278 in experiment [5]; -0.00699 in [6]. In addition, the log fold change Tl+ flux in [7] is 0.0051; in experiment [8] it was -0.0229; in [9] it was 0.0362; in [10], 0.000473.
